Test results from PubChem BioAssay.
Calls of active or inactive are those of the source.

How the values were obtained:
Albumin (Bos taurus) = Albumin (Bos taurus) (UniProt P02769); assay: compounds binding labelled BSA control protein – biochemical, small-molecule microarray, Alexa647 label, 635/667 nm fluorescence, artefact control for SMM control protein annotation, profiling panel (AID 1118); conditions: BSA-A647 binding, fluorescence 635 nm, higher = more signal;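 note: score merges 667 nm emission intensity and signal-to-noise per printed compound spot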
[1] = probe aXIP binding to arrayed compounds – biochemical, NeuroSMM set, 635/667 nm fluorescence, primary screen (AID 1119); conditions: small-molecule microarray, higher = more signal, called active from +8 up or from −8 down;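 note: probe is the protein aXip251-270 applied at 1 µg/mL to compound-printed slides; binding of probe to printed compounds measured as 667 nm fluorescence plus signal to noise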
[2] = probe aNOTCH3 binding on compound microarray – biochemical, small-molecule microarray, 635/667 nm fluorescence, primary screen (AID 1120); conditions: higher = more signal;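 note: probe is a biotin-tagged antibody raised against NOTCH3 rather than NOTCH3 protein; score merges spot fluorescence near 667 nm with spot signal to noise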
[3] = probe aNOTCH2 binding on compound microarray – biochemical, small-molecule microarray, 635/667 nm fluorescence, primary screen (AID 1121); conditions: higher = more signal;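 note: score merges feature fluorescence read at 667 nm with its signal to noise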
[4] = target: Carbonic anhydrase 2 (Homo sapiens) (UniProt P00918); assay: compounds binding carbonic anhydrase 2 – biochemical, small-molecule microarray, Alexa647-labelled CAII, profiling panel (AID 1122); conditions: CAII-A647 binding fluorescence, higher = more signal
[5] = COS7 lysate on small-molecule microarray, probe aHis, 635 nm (AID 1123); conditions: COS7 cell lysate, fluorescence, higher = more signal;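 note: z-score combines 667nm fluorescence intensity with signal-to-noise per printed compound spot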
[6] = probe aLAP1 signal on lysate-treated microarray – cell lysate, small-molecule microarray, COS7 lysate, primary screen (AID 1124); conditions: probe aLAP1, fluorescence, higher = more signal;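 note: lysate comes from COS7 cells expressing LAP1 and is applied at 0.3 µg/mL; score merges spot fluorescence near 667 nm with signal-to-noise over triplicate slides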
Sam68 (KHDRBS1) = assay: compounds binding KHDRBS1 protein – biochemical, small-molecule microarray, 635 nm fluorescence, primary screen (AID 1125); conditions: higher = more signal;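 note: score merges 667 nm channel intensity with signal to noise over triplicate slides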
[7] = system: Chordin-like protein 2 (CHRDL2); assay: compounds binding chordin-like 2 – biochemical, small-molecule microarray, 635 nm fluorescence, primary screen (AID 1126); conditions: fluorescence 635 nm, higher = more signal;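 note: printed compound slides probed with Chrdl2 protein at 4 µg/mL for 1 h at 4 C; score merges 667 nm emission intensity with signal to noise over three replicate slides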
[8] = target: Concanavalin-A (Canavalia ensiformis) (UniProt P02866); assay: compounds binding concanavalin A lectin – biochemical, small-molecule microarray, Alexa647 label, 635 nm, artefact control for SMM control protein annotation, primary screen (AID 1127); conditions: ConA-A647 binding fluorescence, higher = more signal;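 note: z combines 667 nm emission intensity with signal-to-noise across three replicate slides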
[9] = compounds binding Alexa647 anti-His antibody – biochemical, small-molecule microarray, 635 nm fluorescence, artefact control for SMM control protein annotation, primary screen (AID 1128); conditions: higher = more signal;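 note: score merges feature fluorescence with signal-to-noise for each printed compound spot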
[10] = system: Human papillomavirus type 1a E7 protein (residues 1-88); assay: HPV1a E7 small-molecule binders, primary screen, biochemical, small-molecule microarray, residues 1-88, 635 nm (AID 1129); conditions: small-molecule microarray binding, fluorescence 635 nm; higher = more signal
[11] = target: Focal adhesion kinase 1 (Homo sapiens) (UniProt Q05397); assay: PTK2 protein binding on printed compound slides – biochemical, small-molecule microarray, 635/667 nm fluorescence, BSA, DTT, primary screen (AID 1130); conditions: 635 nm fluorescence, higher = more signal;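 note: composite of spot emission at 667 nm and signal to noise over triplicate slides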
[12] = system: Fibrinogen (Alexa647-labelled); assay: Alexa647-fibrinogen binding to printed small molecules – biochemical, small-molecule microarray, 635/667 nm fluorescence, artefact control for SMM control-protein annotation, profiling panel (AID 1131); conditions: fibrinogen-A647 binding fluorescence, higher = more signal;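 note: z-score merges 667 nm fluorescence with per-spot signal-to-noise over triplicate slides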
[13] = target: Follistatin (Homo sapiens) (UniProt P19883); assay: FST protein binding to printed compounds – biochemical, small-molecule microarray, 635/667 nm fluorescence, primary screen (AID 1132); conditions: 635 nm fluorescence, higher = more signal
[14] = target: Fibroblast growth factor 2 (Homo sapiens) (UniProt P09038); assay: basic fibroblast growth factor binding to printed compounds – biochemical, small-molecule microarray, 635/667 nm fluorescence, primary screen (AID 1133); conditions: FGF2, fluorescence 635/667, higher = more signal
[15] = JC-1 mitochondrial potential readout, lung cancer cells – cell-based, A549, JC-1 fluorescence, basal, 24 h, 100 nL, profiling panel (AID 1138); conditions: higher = more signal;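 note: A549 lung adenocarcinoma cells under basal conditions with no added stimulus; test concentration not given here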
Lefty1 = Lefty1 protein binding to printed compounds – biochemical, small-molecule microarray, 635/667 nm fluorescence, primary screen (AID 1139); conditions: fluorescence 635/667, higher = more signal
[16] = system: wheat germ agglutinin (Triticum aestivum), Alexa647-labelled; assay: Alexa647-WGA lectin binding to printed small molecules – biochemical, small-molecule microarray, 635/667 nm fluorescence, artefact control for SMM control-protein annotation, profiling panel (AID 1140); conditions: WGA-A647 binding, 635 nm fluorescence, higher = more signal;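 note: score merges 667 nm feature emission with signal to noise over triplicate slides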
[17] = target: Luciferin 4-monooxygenase (Photinus pyralis) (UniProt P08659); assay: inhibition of purified Photinus pyralis luciferase – biochemical, luminescence, purified enzyme, 2006 set, primary screen (AID 1141); conditions: purified firefly luciferase, SteadyGlo luminescence, 30 min; higher = more signal, called active from +8 up or from −8 down;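 note: cell-free assay with purified firefly luciferase at 100 ng per well in PBS; test concentration not given here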
Sequence of Luciferin 4-monooxygenase (Photinus pyralis) (P08659 whole entry, looked up): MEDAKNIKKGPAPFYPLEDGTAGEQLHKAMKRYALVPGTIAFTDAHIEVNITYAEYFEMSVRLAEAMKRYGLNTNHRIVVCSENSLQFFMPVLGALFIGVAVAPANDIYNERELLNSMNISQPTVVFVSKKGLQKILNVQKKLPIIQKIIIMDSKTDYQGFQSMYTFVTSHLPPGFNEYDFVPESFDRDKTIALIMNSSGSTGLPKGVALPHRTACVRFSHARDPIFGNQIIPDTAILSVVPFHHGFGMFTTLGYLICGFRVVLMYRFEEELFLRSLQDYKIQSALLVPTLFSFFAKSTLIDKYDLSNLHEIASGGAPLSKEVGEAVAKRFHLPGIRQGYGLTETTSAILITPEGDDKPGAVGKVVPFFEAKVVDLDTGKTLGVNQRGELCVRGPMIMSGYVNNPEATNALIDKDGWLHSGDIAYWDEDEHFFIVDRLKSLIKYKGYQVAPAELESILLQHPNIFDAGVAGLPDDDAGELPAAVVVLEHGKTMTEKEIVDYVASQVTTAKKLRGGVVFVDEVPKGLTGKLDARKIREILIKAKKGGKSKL

Sequence of Focal adhesion kinase 1 (Homo sapiens) (Q05397 whole entry, looked up): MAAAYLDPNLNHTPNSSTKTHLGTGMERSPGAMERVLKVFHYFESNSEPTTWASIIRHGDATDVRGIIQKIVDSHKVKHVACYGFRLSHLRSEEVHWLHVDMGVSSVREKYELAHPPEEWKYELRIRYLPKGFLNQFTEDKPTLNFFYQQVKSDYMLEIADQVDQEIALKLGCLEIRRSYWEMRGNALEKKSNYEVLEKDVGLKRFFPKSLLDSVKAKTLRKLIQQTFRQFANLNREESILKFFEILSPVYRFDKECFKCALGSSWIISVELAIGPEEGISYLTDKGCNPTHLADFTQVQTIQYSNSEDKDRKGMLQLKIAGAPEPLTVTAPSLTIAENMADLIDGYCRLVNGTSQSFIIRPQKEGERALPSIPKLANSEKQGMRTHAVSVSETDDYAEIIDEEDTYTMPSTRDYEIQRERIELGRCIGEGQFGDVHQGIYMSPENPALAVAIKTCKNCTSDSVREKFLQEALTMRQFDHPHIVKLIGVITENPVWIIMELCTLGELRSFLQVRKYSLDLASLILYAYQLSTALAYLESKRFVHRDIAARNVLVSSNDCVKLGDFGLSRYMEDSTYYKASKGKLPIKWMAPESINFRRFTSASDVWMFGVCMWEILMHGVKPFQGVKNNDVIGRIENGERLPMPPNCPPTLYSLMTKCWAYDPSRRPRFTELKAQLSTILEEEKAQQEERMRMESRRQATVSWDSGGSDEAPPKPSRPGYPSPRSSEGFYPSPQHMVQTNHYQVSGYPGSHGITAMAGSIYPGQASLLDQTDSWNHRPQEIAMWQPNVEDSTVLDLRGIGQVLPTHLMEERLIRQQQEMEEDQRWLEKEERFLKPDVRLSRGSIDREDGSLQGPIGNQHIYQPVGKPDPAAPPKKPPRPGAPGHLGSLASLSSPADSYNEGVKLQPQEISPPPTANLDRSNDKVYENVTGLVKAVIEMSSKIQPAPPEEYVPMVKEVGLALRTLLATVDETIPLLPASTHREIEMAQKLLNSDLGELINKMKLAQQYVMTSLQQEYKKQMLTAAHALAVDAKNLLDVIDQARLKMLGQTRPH
Sequence of Fibroblast growth factor 2 (Homo sapiens) (P09038 whole entry, looked up): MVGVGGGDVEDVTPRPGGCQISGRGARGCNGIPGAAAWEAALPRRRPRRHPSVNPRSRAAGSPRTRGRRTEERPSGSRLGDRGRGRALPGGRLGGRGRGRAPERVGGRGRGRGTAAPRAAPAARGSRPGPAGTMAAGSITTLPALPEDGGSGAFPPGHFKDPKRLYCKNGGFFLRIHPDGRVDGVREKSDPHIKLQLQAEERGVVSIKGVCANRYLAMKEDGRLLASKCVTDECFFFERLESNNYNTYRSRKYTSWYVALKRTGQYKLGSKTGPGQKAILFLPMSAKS
Sequence of Follistatin (Homo sapiens) (P19883 whole entry, looked up): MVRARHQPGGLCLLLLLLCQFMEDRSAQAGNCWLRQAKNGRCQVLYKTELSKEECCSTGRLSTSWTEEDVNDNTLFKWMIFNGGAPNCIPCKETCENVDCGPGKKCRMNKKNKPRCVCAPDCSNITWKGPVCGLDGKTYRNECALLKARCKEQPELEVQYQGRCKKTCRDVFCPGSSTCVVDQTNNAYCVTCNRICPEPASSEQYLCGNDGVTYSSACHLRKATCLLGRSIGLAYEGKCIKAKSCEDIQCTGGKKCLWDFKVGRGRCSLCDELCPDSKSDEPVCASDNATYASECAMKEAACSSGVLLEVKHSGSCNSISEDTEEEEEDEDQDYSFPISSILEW
Sequence of Concanavalin-A (Canavalia ensiformis) (P02866 whole entry, looked up): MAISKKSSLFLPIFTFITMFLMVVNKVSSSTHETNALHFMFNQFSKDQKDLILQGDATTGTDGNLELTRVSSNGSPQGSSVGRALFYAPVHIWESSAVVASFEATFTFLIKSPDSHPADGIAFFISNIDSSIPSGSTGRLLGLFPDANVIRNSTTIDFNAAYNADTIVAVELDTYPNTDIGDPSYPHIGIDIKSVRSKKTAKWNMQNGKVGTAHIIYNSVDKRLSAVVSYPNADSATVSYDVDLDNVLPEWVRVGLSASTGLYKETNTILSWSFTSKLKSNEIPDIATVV
Sequence of Albumin (Bos taurus) (P02769 whole entry, looked up): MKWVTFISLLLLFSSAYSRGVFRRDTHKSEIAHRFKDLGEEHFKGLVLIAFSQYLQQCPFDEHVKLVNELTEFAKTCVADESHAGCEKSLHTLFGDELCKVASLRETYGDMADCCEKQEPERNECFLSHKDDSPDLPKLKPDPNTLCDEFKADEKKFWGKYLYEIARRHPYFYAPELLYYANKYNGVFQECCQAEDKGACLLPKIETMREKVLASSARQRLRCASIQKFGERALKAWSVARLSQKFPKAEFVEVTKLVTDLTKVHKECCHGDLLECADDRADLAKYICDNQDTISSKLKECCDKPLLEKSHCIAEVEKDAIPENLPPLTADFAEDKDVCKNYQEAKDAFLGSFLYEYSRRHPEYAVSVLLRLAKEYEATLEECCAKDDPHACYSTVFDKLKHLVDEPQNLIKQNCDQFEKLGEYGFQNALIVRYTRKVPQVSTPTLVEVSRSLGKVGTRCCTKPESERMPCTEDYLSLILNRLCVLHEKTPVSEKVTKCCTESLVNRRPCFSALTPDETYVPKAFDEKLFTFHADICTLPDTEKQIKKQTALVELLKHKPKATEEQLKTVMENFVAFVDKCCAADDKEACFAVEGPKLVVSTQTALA

| SMILES | composite z-score (Albumin (Bos taurus)) | composite Z-score [1] | composite z-score [2] | composite z-score [3] | composite z-score [4] | composite z-score [5] | composite z-score [6] | composite z-score (Sam68 (KHDRBS1)) | composite z-score [7] | composite z-score [8] | composite z-score [9] | composite z-score [10] | composite z-score [11] | composite z-score [12] | composite z-score [13] | composite z-score [14] | z-score [15] | composite z-score (Lefty1) | composite z-score [16] | z-score [17] |
| --- | --- | --- | --- | --- | --- | --- | --- | --- | --- | --- | --- | --- | --- | --- | --- | --- | --- | --- | --- | --- |
| [N-]=[N+]=Nc1ccccc1C[C@@]1(C(=O)N2CCOCC2)N=C(c2ccc(OCCCO)cc2)O[C@@H]1c1ccccc1 | 0.847 | 0.527 (inactive) | 0.457 | -0.224 | 0.544 | 2.59 | -0.235 | 1.32 | -0.209 | 1.11 | 1.19 | 1.19 | 0.625 | 0.986 | 1.32 | 1.35 | 1.08 | 0.3 | 0.313 | -2.43 (inactive) |
| COc1ccc(C#Cc2ccc3c(c2)[C@]2(C(=O)N3)[C@H](c3ccc(OCCO)cc3)N3[C@H](c4ccccc4)[C@H](c4ccccc4)OC(=O)[C@H]3[C@@H]2C(=O)NC[C@H](O)c2ccccc2)cc1 | 0.615 | -0.128 (inactive) | 0.779 | -0.0531 | 0.496 | 1.71 | 0.117 | 1.3 | 0.152 | 1.02 | 0.825 | 1.23 | 0.116 | 0.928 | 0.789 | 1.05 | -1.54 | 0.906 | 0.887 | -0.0696 (inactive) |
| CC(C)[Si]1(C(C)C)OCc2cc(-c3ccc(-c4ccc(Cl)c(Cl)c4)o3)nc(-c3ccccc3)c21 | 0.566 | 0.131 (inactive) | -0.235 | -0.234 | -0.895 | -0.77 | -0.714 | -1.53 | -0.541 | -0.746 | -0.534 | -1.65 | -0.838 | -1.32 | -0.751 | -0.94 | -0.447 | -0.21 | -0.0496 | -1.07 (inactive) |
| [N-]=[N+]=Nc1ccccc1[C@H]1OC(c2ccc(OCCCO)cc2)=N[C@@]1(Cc1ccccc1)C(=O)NCCN1CCOCC1 | 0.887 | 1.16 (inactive) | 0.457 | 0.117 | 0.529 | 2.87 | 0.634 | 1.3 | 0.0045 | 1.16 | 1.65 | 1.23 | 0.309 | 0.996 | 1.21 | 0.989 | 2.49 | 0.624 | 1.2 | -4.32 (inactive) |
